The source of these data is PubChem BioAssay (Tox21).

A short description of experiment [1]: qHTS assay to identify small molecule agonists of the RXR signaling pathway - cell viability counter screen (AID 1159529). Further: series mostly up to about 77 µM; nearly all actives have a fitted effect of over 50% in size. The method, boiled down: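 CellTiter-Glo luminescence gave viability in the wells also read for beta-lactamase. Cells (RXR-alpha-UAS-bla HEK 293T, 2% charcoal-stripped FBS medium) had 5 hr plating, then 16 hr compound exposure at 37 C; tetraoctyl ammonium bromide served as positive control.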
A general note: In qHTS, concentration-response curves come from the screen itself.

Experiment [2] is described as follows: qHTS assay to identify small molecule antagonists of the retinoid acid receptor (RAR) signaling pathway - cell viability counter screen (AID 1159551). Further: nearly all actives have a fitted effect of over 35% in size. The essentials: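 C3RL4 cells were seeded overnight at 37 C, then treated with compounds plus 1 uM (final) retinol for 6 h at 37 C. Viability was read as ATP by CellTiter-Glo luminescence after 30 min at room temperature.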

A short description of experiment [3]: qHTS assay to identify small molecule antagonists of the retinoic acid receptor (RAR) signaling pathway (AID 1159552; further: nearly all actives have a fitted effect of over 50% in size). The essentials: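 Luminescent RARE reporter read-out in C3RL4 cells: 6 hr co-treatment at 37 C of test compounds with retinol at 1 uM final. Cells plated overnight beforehand; luciferase reagent incubated 30 min at room temperature before reading.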

A short description of experiment [4]: qHTS assay to identify small molecule agonists of the retinoic acid receptor (RAR) signaling pathway (AID 1159553). Further: potency means the concentration at half of the fitted maximal effect. The method, boiled down:
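C3RL4 cells carrying a RARE luciferase reporter were plated overnight at 37 C, then exposed to compounds in DMSO for 6 hr at 37 C and 5% CO2. Luminescence was read 30 min after luciferase reagent addition at room temperature.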

Experiment [5] can be described thus: qHTS assay to identify small molecule antagonists of the estrogen related receptor (ERR) signaling pathway from Tox21 library - cell viability counter screen (AID 1224834). Further: nearly all actives have a fitted effect of over 30% in size. The essentials:
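ERR reporter cells were plated 6 h before compound addition, then exposed to test compounds in DMSO for 17.5 h at 37 C. Viability was read as CellTiter-Fluor fluorescence after a 30-minute incubation at 37 C.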

Experiment [6] is described as follows: qHTS assay to identify small molecule agonists of the constitutive androstane receptor (CAR) signaling pathway - cell viability counter screen (AID 1224836). Further: series mostly up to about 92 µM; nearly all actives have a fitted effect of over 45% in size. The essentials:
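Cell viability multiplexed with the CAR agonist screen: CellTiter-Fluor fluorescence after 23 hr at 37 C. HepG2-CYP2B6-hCAR cells got compounds at 15 concentrations with PK11195 at 0.75 uM final.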

A short description of experiment [7]: qHTS assay to identify small molecule antagonists of the constitutive androstane receptor (CAR) signaling pathway - cell viability counter screen (AID 1224837). Further: series mostly up to about 92 µM; nearly all actives have a fitted effect of over 45% in size. The method, boiled down:
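HepG2 cells stably expressing hCAR and a CYP2B6-2.2kb reporter were plated and pre-incubated 4 hr at 37 C/5% CO2, then given compounds at 15 concentrations plus 50 nM CITCO (final). After 23 hr, viability was read by CellTiter-Fluor fluorescence.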

The target of experiment [8] is Nuclear receptor subfamily 1 group I member 3 (Homo sapiens) (UniProt Q14994). The experiment is described as follows: qHTS assay to identify small molecule antagonists of the constitutive androstane receptor (CAR) signaling pathway (AID 1224838). Further: nearly all actives have a fitted effect of over 40% in size. The method, boiled down: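 HepG2 cells stably co-transfected with hCAR and a CYP2B6-2.2kb luciferase reporter were seeded 4 h before compound addition at 15 concentrations. Cells were stimulated with 50 nM CITCO (final) for 24 h at 37 C; luciferase luminescence was then read.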
Chain of Nuclear receptor subfamily 1 group I member 3 (Homo sapiens) (Q14994 whole entry, looked up): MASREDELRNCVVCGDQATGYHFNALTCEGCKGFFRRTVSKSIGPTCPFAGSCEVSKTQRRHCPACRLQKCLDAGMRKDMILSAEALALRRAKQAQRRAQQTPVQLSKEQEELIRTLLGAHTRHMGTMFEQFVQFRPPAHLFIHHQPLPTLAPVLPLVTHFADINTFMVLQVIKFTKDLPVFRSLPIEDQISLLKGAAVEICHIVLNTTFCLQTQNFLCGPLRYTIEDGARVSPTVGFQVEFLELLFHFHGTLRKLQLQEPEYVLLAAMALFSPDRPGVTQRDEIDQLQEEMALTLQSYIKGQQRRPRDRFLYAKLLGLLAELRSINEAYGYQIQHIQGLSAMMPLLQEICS

The nature of experiment [9]: qHTS assay to identify small molecule antagonists of the estrogen related receptor signaling pathway with the pleiotropic PPARgamma coactivator (PGC) from Tox21 10K library - cell viability counter screen (AID 1224840; active means well fitted cell-killing curve with a large enough effect in the repeat runs, not every such curve was filed as active; further: nearly all actives have a fitted effect of over 40% in size). The essentials:
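PGC/ERR cells were seeded at 2,000 cells/well and left 6 hours at 37 C/5% CO2 before pin-tool addition of compounds in DMSO. After 17.5 hours at 37 C, CellTiter-Fluor was added and fluorescence read 30 minutes later.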

Experiment [10] addresses Thyrotropin receptor (Homo sapiens) (UniProt P16473). The experiment can be described thus: qHTS assay to identify small molecule agonists of the thyroid stimulating hormone receptor (TSHR) signaling pathway (AID 1224843; calls by dose curve; further: nearly all actives have a fitted effect of over 45% in size). The essentials:
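HEK293 cells stably bearing the thyrotropin receptor were plated at 800 cells/well and challenged with compound (30 min, RT). Accumulated cAMP was quantified via cAMP-d2 competing for cryptate-tagged antibody.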

Experiment [11] deals with Nuclear receptor subfamily 1 group I member 3 (Homo sapiens) (UniProt Q14994). The experiment is described as follows: qHTS assay to identify small molecule agonists of the constitutive androstane receptor (CAR) signaling pathway (AID 1224839). Further: series mostly up to about 92 µM; nearly all actives have a fitted effect of over 15% in size. The method, boiled down:
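Luminescent ONE-Glo read-out after 24 hr, 37 C exposure of double-stable HepG2-CYP2B6-hCAR reporter cells to a 15-point compound series, in the presence of 0.75 uM PK11195 (final).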

Experiment [12] has as its target Luciferin 4-monooxygenase (Photinus pyralis) (UniProt P08659). The experiment is described as follows: qHTS assay to identify small molecule inhibitors of firefly luciferase (AID 1224835). Further: series mostly up to about 120 µM; nearly all actives have a fitted effect of over 25% in size. The essentials: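 Inhibition of purified Photinus luciferase is measured by luminescence. Substrate levels (D-luciferin, ATP) sit at their KM values. Each compound is tested in a concentration series.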

A short description of experiment [13]: qHTS assay to identify small molecule antagonists of the estrogen related receptor signaling pathway with the pleiotropic PPARgamma coactivator (PGC) from Tox21 10K library (AID 1224841; call rule not given here; further: series mostly up to about 92 µM; actives are mostly falling curves and most rising ones were filed inactive; nearly all actives have a fitted effect of over 50% in size). The essentials: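 PGC/ERR reporter cells were seeded at 2,000 cells/well and held 6 hours at 37 C/5% CO2 before pin-tool addition of compounds in DMSO. After 18 hours at 37 C, One-Glo was added and luminescence read after 30 minutes at room temperature.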

Experiment [14] in a line: qHTS assay to identify small molecule agonists of the estrogen related receptor signaling pathway with the pleiotropic PPARgamma coactivator (PGC) from Tox21 10K library (AID 1224842). Further: nearly all actives have a fitted effect of over 15% in size. The method, boiled down: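 Luminescence from One-Glo (30 min, room temperature) measured after PGC/ERR cells had 18 h at 37 C with pinned compound (23 nL in DMSO). Cells had been seeded at 2,000 per well and pre-incubated 6 h.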

Results filed as inconclusive are left out. A number with no mark means an inactive call. Calls of active or inactive are those of the source. Unless noted, the call rests on the fitted dose curve; in most records, active means well fitted curve in the direction sought with a large enough effect in the repeat runs; inconclusive means weak or mixed curves; inactive means no such curve, though single readings can be large; an effect the other way counts as inactive or inconclusive.
On the % scale 0 is the no-effect control and ±100 the full control effect.

Chain of Thyrotropin receptor (Homo sapiens) (P16473 whole entry, looked up): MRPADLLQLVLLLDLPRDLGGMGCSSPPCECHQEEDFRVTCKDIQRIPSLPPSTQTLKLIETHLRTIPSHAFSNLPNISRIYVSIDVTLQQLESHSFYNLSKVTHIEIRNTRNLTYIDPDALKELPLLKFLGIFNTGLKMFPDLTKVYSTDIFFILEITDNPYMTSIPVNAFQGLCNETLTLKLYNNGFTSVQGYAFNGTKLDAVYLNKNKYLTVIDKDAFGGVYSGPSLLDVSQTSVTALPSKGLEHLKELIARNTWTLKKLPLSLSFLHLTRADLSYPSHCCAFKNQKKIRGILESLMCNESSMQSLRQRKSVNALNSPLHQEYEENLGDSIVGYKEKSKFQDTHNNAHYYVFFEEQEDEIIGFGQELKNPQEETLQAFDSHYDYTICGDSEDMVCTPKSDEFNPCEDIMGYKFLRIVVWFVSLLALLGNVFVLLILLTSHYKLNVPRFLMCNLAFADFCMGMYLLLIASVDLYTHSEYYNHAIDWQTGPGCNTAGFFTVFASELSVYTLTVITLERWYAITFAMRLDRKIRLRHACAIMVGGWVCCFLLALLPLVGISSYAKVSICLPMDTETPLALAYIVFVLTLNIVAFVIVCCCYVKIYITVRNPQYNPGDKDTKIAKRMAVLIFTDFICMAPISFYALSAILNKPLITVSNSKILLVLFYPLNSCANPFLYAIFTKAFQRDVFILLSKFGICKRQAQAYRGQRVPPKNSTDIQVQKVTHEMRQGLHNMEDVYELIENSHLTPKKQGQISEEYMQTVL
Chain of Luciferin 4-monooxygenase (Photinus pyralis) (P08659 whole entry, looked up): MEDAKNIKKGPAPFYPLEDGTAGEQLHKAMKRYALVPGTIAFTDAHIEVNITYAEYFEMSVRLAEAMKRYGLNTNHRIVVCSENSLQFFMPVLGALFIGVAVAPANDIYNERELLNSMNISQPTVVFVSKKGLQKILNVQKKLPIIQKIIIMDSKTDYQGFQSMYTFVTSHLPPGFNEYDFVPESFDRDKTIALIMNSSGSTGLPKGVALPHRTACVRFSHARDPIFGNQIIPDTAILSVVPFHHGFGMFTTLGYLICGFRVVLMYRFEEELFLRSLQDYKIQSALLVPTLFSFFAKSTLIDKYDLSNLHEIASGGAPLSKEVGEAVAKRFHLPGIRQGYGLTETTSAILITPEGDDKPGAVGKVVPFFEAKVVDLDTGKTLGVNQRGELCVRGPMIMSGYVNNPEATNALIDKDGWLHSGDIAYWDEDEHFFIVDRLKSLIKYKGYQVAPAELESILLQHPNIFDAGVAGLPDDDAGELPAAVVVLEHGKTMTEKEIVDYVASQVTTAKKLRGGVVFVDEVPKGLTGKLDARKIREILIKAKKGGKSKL

For the compound `C/C(=C(\CCOP(=O)(O)O)SC(=O)c1ccccc1)N(C=O)Cc1cnc(C)nc1N`, the figures for the activity change, negative = cytotoxicity in [1], in experiment [2] and in experiment [7] were -1.63% [at 6.97 µM], 2.57% [at 8.39 µM] and 5.24% [at 8.39 µM], respectively. Besides, the activity, negative = inhibition was 10.1% [at 8.39 µM] in experiment [3] and -18% [at 8.39 µM] in [8]. The activation in experiment [4] is 0.351% [at 8.36 µM]; in [10] it was -3.96% [at 8.39 µM]. The results for the viability change, negative = cytotoxic in experiment [5], in experiment [6] and in experiment [9] were 0.62% [at 8.39 µM], -1.07% [at 8.39 µM] and -2.4% [at 8.39 µM], respectively.

As to `O=C(OCCc1ccccc1)c1ccccc1`, the Potency entry in experiment [1], in experiment [2], in [3], in experiment [5], in experiment [6] and in experiment [7] was “inactive” each time. The Potency entry in experiment [8], in [11], in experiment [9] and in experiment [10] was “inactive” in each case. Also, the Potency in experiment [4] was 386 nM (active).

With `Nc1cc(C(=O)O)c(O)c(S(=O)(=O)O)c1`, the Potency entry in experiment [1], in experiment [2], in experiment [3], in experiment [4], in experiment [5] and in experiment [12] was “inactive” throughout. For the same compound, the Potency entry in experiment [7], in experiment [8], in [11], in [9], in experiment [13] and in [14] was “inactive” throughout. Besides, the Potency entry in experiment [10] is “inactive”.

`CCC(=O)O[C@]1(C(=O)CCl)[C@@H](C)C[C@H]2[C@@H]3CCC4=CC(=O)C=C[C@]4(C)[C@@]3(F)[C@@H](O)C[C@@]21C`: the Potency entry in [1], in experiment [2], in experiment [3], in experiment [4], in [12] and in experiment [6] was “inactive” in each case. Further, the Potency entry in experiment [7], in [8], in experiment [9], in [13] and in experiment [10] was “inactive” throughout.

As for `CCCCC(CC)COC(=O)COc1ccc(Cl)cc1Cl` (centres undefined), the Potency result in [1], in experiment [2], in [3], in [4], in [5] and in experiment [9] was “inactive” in each case. The Potency entry in experiment [10] is “inactive”.

As to `O=C(O)c1ccccc1Cl`, the Potency result in experiment [1], in experiment [2], in [3], in [4], in [12] and in [6] was “inactive” each time. Moreover, the Potency entry in [7], in experiment [9] and in experiment [10] was “inactive” throughout.

On to `CCO[C@H](Cc1ccc(OCCc2ccc(OS(C)(=O)=O)cc2)cc1)C(=O)O`, for which the Potency entry in experiment [1], in [2], in experiment [3], in experiment [4], in [5] and in experiment [6] was “inactive” each time. In addition, the Potency result in experiment [7], in experiment [8], in experiment [11] and in experiment [9] was “inactive” throughout.

With `CC1CCC(=O)C1=O` (centres undefined), the Potency result in experiment [1], in [2], in experiment [3], in experiment [4], in experiment [5] and in experiment [6] was “inactive” throughout. Besides, the Potency entry in experiment [7], in [8], in experiment [11], in experiment [9] and in experiment [10] was “inactive” throughout.

Regarding `O=C(O)C1(C(=O)O)CCC1.[NH2-].[NH2-].[Pt+2]`, the Potency entry in experiment [1], in experiment [2], in experiment [4], in experiment [5], in experiment [12] and in experiment [6] was “inactive” each time. Besides, the Potency entry in experiment [7], in [9] and in experiment [10] was “inactive” each time.

Take `Cc1cccc(Nc2ccccc2)c1`: the Potency entry in [1], in experiment [2], in [3], in experiment [5], in experiment [6] and in experiment [7] was “inactive” in each case. Besides, the Potency entry in experiment [8] and in experiment [9] was “inactive” throughout.

With `C=C(C)C(=O)OCCO`, the Potency result in experiment [1], in experiment [2], in [3], in [4], in experiment [12] and in experiment [6] was “inactive” in each case. For the same compound, the Potency result in experiment [8], in experiment [11], in experiment [9] and in experiment [10] was “inactive” in each case.
